Consider ten compounds from PubChem BioAssay (Tox21).

Assay [1] can be described thus: Nuclear factor erythroid 2-related factor 2/antioxidant responsive element (Nrf2/ARE) small molecule agonists: luciferase reporter gene qHTS assay in human keratinocytes (AID 1919969). Also: nearly all actives have a fitted effect of over 35% in size. Also: potency is read from the fitted curve at half-maximal effect. On the technique in general: A reporter such as luciferase makes a cellular process visible.
Assay [2] deals with Gonadotropin-releasing hormone receptor (Homo sapiens) (UniProt P30968). Description: Human gonadotropin-releasing hormone receptor (GnRHR) small molecule agonists, calcium flux assay in GnRHR-HEK293 cells (AID 1920063). Also: nearly all actives have a fitted effect of over 35% in size. Also: potency is read from the fitted curve at half-maximal effect. The method in brief:
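We seeded human GnRHR-expressing HEK293 cells for 18 hours, loaded them with calcium dye for an hour at 37 C, added test compounds, and recorded fluorescence intensity kinetically for three minutes.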
For orientation: Calcium flux is commonly read through the fluorescence of an indicator in the cells.

Assay [3] addresses KiSS-1 receptor (Homo sapiens) (UniProt Q969F8). In words: Human kisspeptin (KISS1R) small molecule agonists, calcium flux assay in KISS1R-HEK293 cells (AID 1920064; active = well fitted activation curve with a large enough effect in the repeat runs). The gist of the method: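 Kinetic calcium assay, 1 s sampling over 3 min at Ex/Em 480/540, in HEK293 cells engineered with human KISS1R; compounds delivered in DMSO after 1 h dye loading.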
Assay [4] is described as follows: p53 small molecule agonists, cell-based qHTS assay with human liver microsomes: qHTS cell viability counter screen (AID 1963579). Also: nearly all actives have a fitted effect of over 45% in size. Also: potency is read from the fitted curve at half-maximal effect. The method in brief:
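Metabolically activated exposure: compounds, human liver microsomes and NADPH (0.5 mg/mL final apiece) were added to p53RE-bla cells seeded 5 h earlier, left 16 h at 37 C, and then assessed for viability by CellTiter-Glo luminescence.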
Background: In qHTS, concentration-response curves come from the screen itself.

Assay [5] can be described thus: p53 small molecule agonists, cell-based qHTS assay with rat liver microsomes: qHTS cell viability counter screen (AID 1963580). Also: nearly all actives have a fitted effect of over 45% in size. Also: potency is read from the fitted curve at half-maximal effect. The method in brief: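 In HCT-116 cells carrying a p53 response element-bla reporter, compounds were metabolically activated in situ by rat liver microsomes with NADPH over 16 h. Cell ATP content then served as the cytotoxicity measure.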

Assay [6] deals with 5-hydroxytryptamine receptor 2A (Homo sapiens) (UniProt P28223). In words: 5-hydroxytryptamine receptor 2A (HTR2A) small molecule antagonists, cell-based qHTS assay (AID 1963586). Also: nearly all actives have a fitted effect of over 45% in size. The gist of the method:
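Antagonist-mode intracellular calcium assay: DOI (4 nM) added after 5 min compound pre-incubation at room temperature to dye-loaded HTR2A-CHO cells. Fluorescence followed for 3 min, sampled every second.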

The target is the same in assay [7]. Description: 5-hydroxytryptamine receptor 2A (HTR2A) small molecule agonists, cell-based qHTS assay (AID 1963587). Also: nearly all actives have a fitted effect of over 30% in size. Also: potency is read from the fitted curve at half-maximal effect. The gist of the method: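 HTR2A-CHO cells, plated 18 h at 37 C/5% CO2, dye-loaded 1 h at 37 C; compounds in DMSO added by pin tool (agonist mode). Intracellular calcium flux read as kinetic fluorescence on FDSS over 2 min at 1 s intervals.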
The target of assay [8] is Muscarinic acetylcholine receptor M1 (Homo sapiens) (UniProt P11229). In words: Cholinergic receptor muscarinic 1 (CHRM1) small molecule antagonists, cell-based qHTS assay (AID 1963588). Also: nearly all actives have a fitted effect of over 40% in size. The method in brief:
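CHRM1-CHO calcium-flux assay, antagonist mode. Cells were seeded 18 h, dye-loaded 1 h at 37 C and given compound for 5 min at RT, then acetylcholine was added at 50nM. FDSS fluorescence was read 3 min; 15 concentrations, three runs.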

The nature of assay [9]: cAMP Responsive Elements (CRE) small molecule agonists, cell-based qHTS assay (AID 1963590). The method in brief:
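A CRE-responsive beta-lactamase reporter in HEK 293T cells was used. Treatment ran 3 h at 37 C; detection used LiveBLAzer B/G FRET substrate for 2 h at room temperature.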

Assay [10] in a line: cAMP Responsive Elements (CRE) small molecule antagonists, cell-based qHTS assay (AID 1963591; active = well fitted inhibition curve with a large enough effect in the signal ratio in the repeat runs, not every such curve was filed as active; the % refers to the signal ratio). The gist of the method: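 HEK293T cells carrying a CRE-driven beta-lactamase reporter receive compound and NKH477 (0.25 uM final) for 3 h. Fluorescence from LiveBLAzer B/G FRET substrate is read after 2 h at room temperature.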
Assay [11] deals with Beta-2 adrenergic receptor (Homo sapiens) (UniProt P07550). Description: Adrenergic beta2 receptor (ADRB2) small molecule antagonists, cell-based qHTS assay (AID 1963592). Also: series mostly up to about 92 µM; nearly all actives have a fitted effect of over 50% in size. The method in brief: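 Cells (CHO, stable ADRB2 overexpression) incubated 18-20hr at 37C; compounds added from DMSO; agonist mix (1nM isoproterenol, 100uM IBMX, 25uM Ro-20-1724) added; 0.5hr RT; d2-cAMP and anti-cAMP-cryptate added; 1hr RT; 665/615 nm read.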
Sequence of Beta-2 adrenergic receptor (Homo sapiens) (P07550 whole entry, looked up): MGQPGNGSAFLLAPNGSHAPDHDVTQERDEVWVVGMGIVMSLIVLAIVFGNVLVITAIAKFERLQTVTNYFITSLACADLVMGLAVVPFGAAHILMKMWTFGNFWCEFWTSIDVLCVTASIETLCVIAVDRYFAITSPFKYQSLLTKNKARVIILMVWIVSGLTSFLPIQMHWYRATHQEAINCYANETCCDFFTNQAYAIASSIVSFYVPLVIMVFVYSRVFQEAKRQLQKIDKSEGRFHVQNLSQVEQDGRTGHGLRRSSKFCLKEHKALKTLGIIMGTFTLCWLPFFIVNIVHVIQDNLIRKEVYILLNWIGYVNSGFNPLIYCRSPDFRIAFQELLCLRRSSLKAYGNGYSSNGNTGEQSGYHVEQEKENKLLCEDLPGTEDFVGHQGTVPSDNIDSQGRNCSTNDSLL

For assay [12] the target is unchanged. In words: Adrenergic beta2 receptor (ADRB2) small molecule agonists, cell-based qHTS assay (AID 1963593). Also: potency is read from the fitted curve at half-maximal effect.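 As to activation: CHO cells stably overexpressing human ADRB2.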 The gist of the method:
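CHO cells stably over-expressing ADRB2 were plated overnight at 37C, then dosed with compounds plus a stimulation mix containing 100uM IBMX and 25uM Ro-20-1724 for 0.5hr at room temperature. cAMP was measured by HTRF competition, 1hr.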

Assay [13] concerns the target D(2) dopamine receptor (Homo sapiens) (UniProt P14416). In words: Dopamine D2 receptor (DRD2) small molecule agonists, cell-based qHTS assay (AID 1963594). Also: nearly all actives have a fitted effect of over 35% in size. The gist of the method:
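HEK293 cells stably expressing DRD2 were cultured 24 h at 37 C, then given Ro20-1724 (0.1 mM final) and compounds for 10 min at room temperature. NKH477 (200nM) was then added for 30 min. cAMP was read by HTRF.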

Assay [14] shares this target. Description: Dopamine D2 receptor (DRD2) small molecule antagonists, cell-based qHTS assay (AID 1963595; active = well fitted inhibition curve with a large enough effect in the signal ratio in the repeat runs, with a control signal flat; the % refers to the signal ratio; also: potency is read from the fitted curve at half-maximal effect). The gist of the method: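 Human DRD2 antagonist qHTS measuring cAMP by HTRF. The cells are exposed to compound for 10 min, then to NKH477 (200 nM) and quinpirole (12 nM) for 30 min at RT, with Ro20-1724 (0.1 mM) present throughout.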
A short description of assay [15]: p53 small molecule agonists, cell-based qHTS assay with human liver microsomes (AID 1963577). The method in brief: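 In this qHTS, p53 response-element beta-lactamase cells receive test compound together with a microsome/NADPH activating system (0.5 mg/mL final each) and are incubated 16 h at 37 C before LiveBLAzer fluorescence detection.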
Assay [16] can be described thus: p53 small molecule agonists, cell-based qHTS assay with rat liver microsomes (AID 1963578). The gist of the method:
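Agonist mode in p53RE-bla reporter cells, with compounds co-incubated 16 h at 37 C alongside 0.5 mg/mL rat liver microsomes and 0.5 mg/mL NADPH (final), followed by a 2 h LiveBLAzer detection step.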

The nature of assay [17]: p53 small molecule agonists, cell-based qHTS assay: qHTS cell viability counter screen (AID 1963581). Also: nearly all actives have a fitted effect of over 45% in size. Also: potency is read from the fitted curve at half-maximal effect. The method in brief: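 Following 5 h attachment, HCT-116 p53RE-bla cells took up compound for 16 h at 37 C; the reporter was read with B/G FRET substrate (2 h RT), and viability then via CellTiter-Glo ATP luminescence.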
Assay [18] in a line: p53 small molecule agonists, cell-based qHTS assay (AID 1963582; active = well fitted activation curve with a large enough effect in the signal ratio in the repeat runs, not every such curve was filed as active; the % refers to the signal ratio). The gist of the method:
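In this cell-based concentration-response screen, a p53 response element drives beta-lactamase; cells received DMSO-borne compounds after 5 h culture and were incubated a further 16 h before FRET substrate development.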

In assay [19] the target is Muscarinic acetylcholine receptor M1 (Homo sapiens) (UniProt P11229). In words: Cholinergic receptor muscarinic 1 (CHRM1) small molecule agonists, cell-based qHTS assay (AID 1963589). Also: nearly all actives have a fitted effect of over 35% in size. Also: potency is read from the fitted curve at half-maximal effect. The method in brief: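 Measures agonist-induced intracellular calcium rise. Stable human CHRM1 CHO line, 1 h dye load at 37 C, compounds from DMSO, kinetic fluorescence read.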
Sequence of Muscarinic acetylcholine receptor M1 (Homo sapiens) (P11229 whole entry, looked up): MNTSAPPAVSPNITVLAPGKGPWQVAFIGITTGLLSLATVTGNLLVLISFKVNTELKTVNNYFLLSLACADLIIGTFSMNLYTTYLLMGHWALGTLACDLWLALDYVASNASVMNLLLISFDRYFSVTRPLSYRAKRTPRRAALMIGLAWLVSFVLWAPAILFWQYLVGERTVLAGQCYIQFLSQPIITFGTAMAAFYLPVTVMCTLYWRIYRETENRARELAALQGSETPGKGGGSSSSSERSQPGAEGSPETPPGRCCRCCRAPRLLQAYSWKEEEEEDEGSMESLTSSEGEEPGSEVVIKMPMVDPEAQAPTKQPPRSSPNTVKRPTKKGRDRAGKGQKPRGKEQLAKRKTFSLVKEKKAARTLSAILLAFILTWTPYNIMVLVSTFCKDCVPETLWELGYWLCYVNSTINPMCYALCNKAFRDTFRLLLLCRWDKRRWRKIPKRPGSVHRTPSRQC
Assay [20] in a line: G protein-coupled receptor (GPCR) small molecule agonists, calcium flux assay: HEK293 wild type cell line counter screen (AID 1920065). The method in brief:
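Calcium-sensitive dye, loaded 1 h at 37 C into cells cultured 18 h, reports compound-evoked calcium release as fluorescence (Ex/Em 480/540), measured over 3 min. Agonist mode; 15-point titrations, triplicate.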

“And” between values parts separate entries of the source, which are not always exact repeats. Equal entries are not always repeated. Results filed as inconclusive are left out. More than one record can exist for a structure, and the calls need not agree. The source made the active and inactive calls. Unless noted, calls follow the shape of the full dose curve.

Sequence of KiSS-1 receptor (Homo sapiens) (Q969F8 whole entry, looked up): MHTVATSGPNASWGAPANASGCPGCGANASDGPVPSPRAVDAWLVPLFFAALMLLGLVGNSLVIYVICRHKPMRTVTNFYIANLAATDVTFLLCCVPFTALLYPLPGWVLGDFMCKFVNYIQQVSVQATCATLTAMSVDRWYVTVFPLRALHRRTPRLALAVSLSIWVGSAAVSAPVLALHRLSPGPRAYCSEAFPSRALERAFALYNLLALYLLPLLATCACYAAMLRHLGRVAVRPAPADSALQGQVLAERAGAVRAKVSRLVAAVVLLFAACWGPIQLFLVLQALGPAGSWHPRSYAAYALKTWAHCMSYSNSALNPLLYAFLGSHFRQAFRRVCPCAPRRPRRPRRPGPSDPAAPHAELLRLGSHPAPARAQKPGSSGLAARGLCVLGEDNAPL
Sequence of Gonadotropin-releasing hormone receptor (Homo sapiens) (P30968 whole entry, looked up): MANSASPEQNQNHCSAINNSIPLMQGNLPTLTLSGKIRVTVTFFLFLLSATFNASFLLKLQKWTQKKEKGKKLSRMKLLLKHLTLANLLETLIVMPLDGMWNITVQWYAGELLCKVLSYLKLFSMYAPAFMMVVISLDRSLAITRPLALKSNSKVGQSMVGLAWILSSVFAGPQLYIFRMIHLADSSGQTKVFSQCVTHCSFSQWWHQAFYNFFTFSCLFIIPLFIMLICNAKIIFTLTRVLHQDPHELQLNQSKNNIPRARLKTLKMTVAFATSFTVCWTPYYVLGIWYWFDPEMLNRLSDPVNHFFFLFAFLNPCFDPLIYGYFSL
Sequence of 5-hydroxytryptamine receptor 2A (Homo sapiens) (P28223 whole entry, looked up): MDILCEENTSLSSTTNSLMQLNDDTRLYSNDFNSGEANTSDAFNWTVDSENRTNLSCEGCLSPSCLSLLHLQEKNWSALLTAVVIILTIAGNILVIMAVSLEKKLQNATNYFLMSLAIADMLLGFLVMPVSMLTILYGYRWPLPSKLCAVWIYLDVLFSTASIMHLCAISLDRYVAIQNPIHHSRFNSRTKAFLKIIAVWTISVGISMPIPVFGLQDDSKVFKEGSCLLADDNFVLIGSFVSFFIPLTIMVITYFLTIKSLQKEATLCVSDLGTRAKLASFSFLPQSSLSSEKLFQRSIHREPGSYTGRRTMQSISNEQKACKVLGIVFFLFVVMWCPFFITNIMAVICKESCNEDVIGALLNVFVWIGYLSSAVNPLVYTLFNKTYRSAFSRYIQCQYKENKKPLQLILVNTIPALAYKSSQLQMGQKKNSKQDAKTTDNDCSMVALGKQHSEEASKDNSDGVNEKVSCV
Sequence of D(2) dopamine receptor (Homo sapiens) (P14416 whole entry, looked up): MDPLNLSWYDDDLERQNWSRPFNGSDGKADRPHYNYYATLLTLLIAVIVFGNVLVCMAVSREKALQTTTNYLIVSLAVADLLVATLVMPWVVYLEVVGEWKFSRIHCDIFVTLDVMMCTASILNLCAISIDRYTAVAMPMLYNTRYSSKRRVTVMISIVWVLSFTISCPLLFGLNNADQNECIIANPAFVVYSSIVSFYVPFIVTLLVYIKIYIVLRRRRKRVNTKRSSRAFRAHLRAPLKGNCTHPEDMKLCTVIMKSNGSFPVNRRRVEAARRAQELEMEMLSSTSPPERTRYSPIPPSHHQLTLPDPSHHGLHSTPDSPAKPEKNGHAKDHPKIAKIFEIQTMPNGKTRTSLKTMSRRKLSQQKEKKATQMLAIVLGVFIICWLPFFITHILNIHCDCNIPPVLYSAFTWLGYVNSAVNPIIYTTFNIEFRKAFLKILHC

`CCNCC`: the Potency result in [1], in assay [2], in assay [3], in assay [4], in [5] and in [6] was “inactive” in each case. Also, the Potency result in assay [7], in assay [8], in assay [9], in assay [10], in [11] and in [12] was “inactive” in each case. Also, the Potency entry in assay [13] and in assay [14] was “inactive” in each case.

For the compound `C=CCN=C=S`, the Potency result in [1], in assay [2], in assay [3], in [15], in [16] and in assay [4] was “inactive” throughout. The Potency result in assay [5], in [17], in assay [18], in assay [6], in assay [7] and in assay [8] was “inactive” each time. Besides, the Potency entry in assay [19], in assay [9], in [10], in assay [11], in [12] and in [13] was “inactive” each time.

In the case of `O=[N+]([O-])/C=C/c1ccccc1`, the Potency entry in assay [2], in [3], in assay [20], in assay [15], in [16] and in assay [4] was “inactive” throughout. Also, the Potency entry in assay [5], in [17], in [6], in assay [7], in assay [8] and in assay [19] was “inactive” throughout. In addition, the Potency result in assay [11], in assay [12], in assay [13] and in [14] was “inactive” throughout.

In the case of `Nc1ccc(Cl)cc1`, the Potency entry in assay [1], in assay [2], in assay [3], in [15], in assay [16] and in assay [5] was “inactive” throughout. Moreover, the Potency entry in assay [17], in assay [6], in assay [7], in [19], in [9] and in assay [10] was “inactive” in each case. The Potency result in assay [11], in assay [12] and in assay [13] was “inactive” each time.

Consider `CC(=O)[O][Hg][c]1ccccc1`, for which the Potency is 864 nM (active) and 2.66 µM (active) in assay [1]; 34.4 µM (active) and 24.5 µM (active) in assay [2]; 4.04 µM (active) and 5.13 µM (active) in assay [4]; 3.6 µM (active) and 5.76 µM (active) and 11.2 µM (active) in assay [5]; 1.61 µM (active) and 4.08 µM (active) and 5 µM (active) in assay [17]; 21.7 µM (active) and 54.9 µM (active) and inactive in assay [7]. Further, the Potency was 43.6 µM (active) in assay [19] and 4.73 µM (active) in [12]. The Potency entry in assay [3], in assay [15], in [16], in [6] and in assay [8] was “inactive” in each case.

For `CNC(=O)Oc1cccc2c1OC(C)(C)C2`, the Potency result in assay [1], in [2], in [3], in [20], in assay [4] and in assay [5] was “inactive” each time. In addition, the Potency result in assay [17], in assay [18], in [6], in assay [7], in assay [8] and in assay [19] was “inactive” in each case. Further, the Potency result in [9], in assay [10], in [11], in [12], in assay [13] and in assay [14] was “inactive” each time.

As to `CC(C)(c1ccccc1)c1ccc(O)c(C(C)(C)c2ccccc2)c1`, the Potency result in assay [1] was “inactive and 7.7 µM (active)”; in assay [4], 40.4 µM (active) and inactive; in assay [17] it was 14.3 µM (active) and 45.8 µM (active); in [14] it was 54 µM (active). Besides, the Potency entry in assay [2], in [3], in assay [20], in assay [16], in assay [6] and in [7] was “inactive” each time. Moreover, the Potency result in assay [8] and in [13] was “inactive” in each case.

On to `COC(=O)c1ccc(CBr)cc1`, for which the Potency in [1] is 6.19 µM (active). For the same compound, the Potency result in [3], in assay [20], in assay [15], in assay [16], in assay [4] and in assay [5] was “inactive” each time. For the same compound, the Potency result in assay [17], in [18], in assay [6], in assay [7], in assay [8] and in assay [19] was “inactive” in each case. Besides, the Potency result in assay [9], in [10], in [11] and in assay [12] was “inactive” each time.

For the compound `S=C1NCCN1`, the Potency entry in assay [2], in [3], in assay [20], in assay [15], in [16] and in [4] was “inactive” each time. Besides, the Potency entry in [17], in assay [6], in assay [7], in [8], in [19] and in [9] was “inactive” throughout. For the same compound, the Potency entry in assay [10], in [11], in assay [13] and in [14] was “inactive” in each case.

`N#Cc1ccc(O)cc1`: the Potency entry in assay [3], in assay [20], in [15], in [16], in assay [4] and in assay [5] was “inactive” each time. Also, the Potency entry in assay [17], in assay [18], in assay [6], in assay [7], in [8] and in assay [19] was “inactive” each time. Moreover, the Potency entry in assay [9], in [10] and in assay [11] was “inactive” throughout.
